In PubChem BioAssay AID1159580 (chemical genetic matrix, 2015):
Hit rate of the full screen: of about 5,500 compounds, about 2,000 (36%) were called active. About 18% were inconclusive and are not listed. Some of the results follow. Unmarked numbers belong to inactive results. Rule as the data show it: active = normalized growth mostly below about 0.91 (no sharp cut-off); inconclusive = no clear call, values can overlap the other calls; inactive = mostly above about 0.92.

Assay: chemical genetic growth profiling, strain panel (AID 1159580);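 also: tested at 20 µM; growth read once vehicle control cultures reached saturation at 30 °C; 1 = growth at the plate median or of vehicle wells; lower values mean less growth of the strain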
Conditions: growth OD

COc1c(N2CCNC(C)C2)c(F)cc2c(=O)c(C(=O)O)cn(C3CC3)c12 (configuration not stated)
normalized growth (S. cerevisiae deletion strains, locus YJR075W, strain HOC1, stronger effect = lower value): 0.989 | normalized growth (S. cerevisiae deletion strains, locus YKL009W, strain mrt4, stronger effect = lower value): 1.02 | normalized growth (S. cerevisiae deletion strains, locus YKL068W, stronger effect = lower value): 0.997 | normalized growth (S. cerevisiae deletion strains, locus YKL085W, strain MDH1 (second series), stronger effect = lower value): 0.995 | normalized growth (S. cerevisiae deletion strains, locus YKL085W, strain MDH1, stronger effect = lower value): 0.995 | normalized growth (S. cerevisiae deletion strains, locus YKL160W, strain elf1, stronger effect = lower value): 0.975 | normalized growth (S. cerevisiae deletion strains, locus YKL190W, strain CNB1, stronger effect = lower value): 1.01 | normalized growth (S. cerevisiae deletion strains, locus YKR001C, strain vps1, stronger effect = lower value): 0.996 | normalized growth (S. cerevisiae deletion strains, locus YKR026C, strain gcn3, stronger effect = lower value): 0.987 | normalized growth (S. cerevisiae deletion strains, locus YKR091W, strain srl3, stronger effect = lower value): 0.98 | normalized growth (S. cerevisiae deletion strains, locus YLL001W, strain dnm1, stronger effect = lower value): 0.998 | normalized growth (S. cerevisiae deletion strains, locus YLL026W, stronger effect = lower value): 0.985 | normalized growth (S. cerevisiae deletion strains, locus YLL041C, strain sdh2, stronger effect = lower value): 0.988 | normalized growth (S. cerevisiae deletion strains, locus YLR027C, strain aat2, stronger effect = lower value): 0.99 | normalized growth (S. cerevisiae deletion strains, locus YLR039C, strain RIC1, stronger effect = lower value): 0.837 | normalized growth (S. cerevisiae deletion strains, locus YLR058C, strain SHM2, stronger effect = lower value): 1 | normalized growth (S. cerevisiae deletion strains, locus YLR102C, strain apc9, stronger effect = lower value): 0.988 | normalized growth (S. cerevisiae deletion strains, locus YLR113W, strain HOG1, stronger effect = lower value): 1.03 | normalized growth (S. cerevisiae deletion strains, locus YLR221C, strain rsa3, stronger effect = lower value): 0.975 | normalized growth (S. cerevisiae deletion strains, locus YLR258W, strain gsy2, stronger effect = lower value): 0.987 | normalized growth (S. cerevisiae deletion strains, locus YLR262C, strain YPT6 (second series), stronger effect = lower value): 0.915 | normalized growth (S. cerevisiae deletion strains, locus YLR262C, strain YPT6, stronger effect = lower value): 0.846 | normalized growth (S. cerevisiae deletion strains, locus YLR268W, strain sec22, stronger effect = lower value): 0.988 | normalized growth (S. cerevisiae deletion strains, locus YLR320W, strain mms22, stronger effect = lower value): 0.75 (active) | normalized growth (S. cerevisiae deletion strains, locus YLR330W, strain CHS5, stronger effect = lower value): 1.01 | normalized growth (S. cerevisiae deletion strains, locus YLR342W, strain FKS1 (second series), stronger effect = lower value): 0.881 | normalized growth (S. cerevisiae deletion strains, locus YLR342W, strain FKS1, stronger effect = lower value): 0.972 | normalized growth (S. cerevisiae deletion strains, locus YLR357W, strain rsc2, stronger effect = lower value): 0.934 | normalized growth (S. cerevisiae deletion strains, locus YLR370C, strain arc18, stronger effect = lower value): 0.978 | normalized growth (S. cerevisiae deletion strains, locus YLR371W, strain rom2, stronger effect = lower value): 0.989 | normalized growth (S. cerevisiae deletion strains, locus YLR384C, strain iki3, stronger effect = lower value): 0.995 | normalized growth (S. cerevisiae deletion strains, locus YLR418C, strain cdc73, stronger effect = lower value): 0.973 | normalized growth (S. cerevisiae deletion strains, locus YML016C, strain PPZ1, stronger effect = lower value): 1.01 | normalized growth (S. cerevisiae deletion strains, locus YML032C, strain rad52, stronger effect = lower value): 0.492 (active) | normalized growth (S. cerevisiae deletion strains, locus YML120C, strain ndi1, stronger effect = lower value): 0.984 | normalized growth (S. cerevisiae deletion strains, locus YML124C, strain tub3, stronger effect = lower value): 0.985 | normalized growth (S. cerevisiae deletion strains, locus YMR058W, strain fet3, stronger effect = lower value): 0.992 | normalized growth (S. cerevisiae deletion strains, locus YMR078C, strain ctf18, stronger effect = lower value): 0.974 | normalized growth (S. cerevisiae deletion strains, locus YMR125W, strain sto1, stronger effect = lower value): 0.928 | normalized growth (S. cerevisiae deletion strains, locus YMR129W, stronger effect = lower value): 0.974 | normalized growth (S. cerevisiae deletion strains, locus YMR205C, strain PFK2, stronger effect = lower value): 0.996 | normalized growth (S. cerevisiae deletion strains, locus YMR223W, strain ubp8, stronger effect = lower value): 0.999 | normalized growth (S. cerevisiae deletion strains, locus YMR231W, strain pep5, stronger effect = lower value): 0.993 | normalized growth (S. cerevisiae deletion strains, locus YMR263W, strain SAP30, stronger effect = lower value): 1.01 | normalized growth (S. cerevisiae deletion strains, locus YMR307W, strain GAS1, stronger effect = lower value): 0.845 | normalized growth (S. cerevisiae deletion strains, locus YNL067W, strain RPL9B, stronger effect = lower value): 1 | normalized growth (S. cerevisiae deletion strains, locus YNL071W, strain lat1, stronger effect = lower value): 0.985 | normalized growth (S. cerevisiae deletion strains, locus YNL128W, strain TEP1, stronger effect = lower value): 1.03 | normalized growth (S. cerevisiae deletion strains, locus YNL153C, strain GIM3, stronger effect = lower value): 1.01 | normalized growth (S. cerevisiae deletion strains, locus YNL183C, strain NPR1, stronger effect = lower value): 0.983 | normalized growth (S. cerevisiae deletion strains, locus YNL209W, strain ssb2, stronger effect = lower value): 0.986 | normalized growth (S. cerevisiae deletion strains, locus YNL233W, strain BNI4, stronger effect = lower value): 1.01 | normalized growth (S. cerevisiae deletion strains, locus YNL248C, strain rpa49, stronger effect = lower value): 0.917 | normalized growth (S. cerevisiae deletion strains, locus YNL250W, strain rad50, stronger effect = lower value): 0.868 (active) | normalized growth (S. cerevisiae deletion strains, locus YNL271C, strain bni1, stronger effect = lower value): 1 | normalized growth (S. cerevisiae deletion strains, locus YNL298W, strain CLA4, stronger effect = lower value): 1.02 | normalized growth (S. cerevisiae deletion strains, locus YNL307C, strain MCK1, stronger effect = lower value): 1 | normalized growth (S. cerevisiae deletion strains, locus YNL322C, strain KRE1 (second series), stronger effect = lower value): 0.967 | normalized growth (S. cerevisiae deletion strains, locus YNL322C, strain KRE1, stronger effect = lower value): 1.01 | normalized growth (S. cerevisiae deletion strains, locus YNR049C, strain mso1, stronger effect = lower value): 0.963 | normalized growth (S. cerevisiae deletion strains, locus YNR052C, strain pop2, stronger effect = lower value): 1 | normalized growth (S. cerevisiae deletion strains, locus YOL006C, strain TOP1, stronger effect = lower value): 0.936 | normalized growth (S. cerevisiae deletion strains, locus YOL012C, strain htz1): 0.555 | normalized growth (S. cerevisiae deletion strains, locus YOL147C, strain pex11, stronger effect = lower value): 1 | normalized growth (S. cerevisiae deletion strains, locus YOR001W, strain rrp6, stronger effect = lower value): 0.986 | normalized growth (S. cerevisiae deletion strains, locus YOR061W, strain CKA2, stronger effect = lower value): 1.01 | normalized growth (S. cerevisiae deletion strains, locus YOR069W, strain VPS5, stronger effect = lower value): 1.01 | normalized growth (S. cerevisiae deletion strains, locus YOR070C, strain gyp1, stronger effect = lower value): 0.994 | normalized growth (S. cerevisiae deletion strains, locus YOR080W, strain dia2, stronger effect = lower value): 0.97 | normalized growth (S. cerevisiae deletion strains, locus YOR083W, strain WHI5, stronger effect = lower value): 1 | normalized growth (S. cerevisiae deletion strains, locus YOR106W, strain vam3, stronger effect = lower value): 0.994 | normalized growth (S. cerevisiae deletion strains, locus YOR136W, strain idh2, stronger effect = lower value): 1 | normalized growth (S. cerevisiae deletion strains, locus YOR144C, strain elg1, stronger effect = lower value): 0.998 | normalized growth (S. cerevisiae deletion strains, locus YOR184W, strain ser1, stronger effect = lower value): 0.99 | normalized growth (S. cerevisiae deletion strains, locus YOR231W, strain MKK1, stronger effect = lower value): 1.01 | normalized growth (S. cerevisiae deletion strains, locus YOR265W, strain rbl2, stronger effect = lower value): 0.984 | normalized growth (S. cerevisiae deletion strains, locus YOR270C, strain vph1, stronger effect = lower value): 0.896 | normalized growth (S. cerevisiae deletion strains, locus YOR290C, strain snf2, stronger effect = lower value): 0.951 | normalized growth (S. cerevisiae deletion strains, locus YOR316C, strain cot1, stronger effect = lower value): 0.995 | normalized growth (S. cerevisiae deletion strains, locus YPL051W, strain arl3, stronger effect = lower value): 0.975 | normalized growth (S. cerevisiae deletion strains, locus YPL055C, strain LGE1, stronger effect = lower value): 0.992 | normalized growth (S. cerevisiae deletion strains, locus YPL078C, strain atp4, stronger effect = lower value): 0.99 | normalized growth (S. cerevisiae deletion strains, locus YPL106C, strain sse1, stronger effect = lower value): 0.946 | normalized growth (S. cerevisiae deletion strains, locus YPL240C, strain hsp82, stronger effect = lower value): 0.986 | normalized growth (S. cerevisiae deletion strains, locus YPL241C, strain CIN2, stronger effect = lower value): 1.01 | normalized growth (S. cerevisiae deletion strains, locus YPL256C, strain CLN2, stronger effect = lower value): 0.956 | normalized growth (S. cerevisiae deletion strains, locus YPR119W, strain clb2, stronger effect = lower value): 0.997 | normalized growth (S. cerevisiae deletion strains, locus YPR141C, strain kar3, stronger effect = lower value): 1 | normalized growth (S. cerevisiae deletion strains, locus YPR163C, strain tif3, stronger effect = lower value): 1 | normalized growth (S. cerevisiae deletion strains, locus YPR167C, strain met16, stronger effect = lower value): 0.996 | normalized growth (S. cerevisiae deletion strains, strain wtn01, stronger effect = lower value): 0.996 | normalized growth (S. cerevisiae strains, strain wild type, stronger effect = lower value): 1.01
